Measured values: PubChem BioAssay AID588850 (Sanford-Burnham Center for Chemical Genomics, 2011)
About 3,100 (0.86%) of roughly 360,000 compounds were called active. What follows is part of a selection rich in actives, with near analogues and random picks from the rest. Unmarked numbers belong to inactive results.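 How the source made its calls: active means at least 50% inhibition at 5 µM, scaled per plate between neutral and stimulator controls; inactive means the rest.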

Assay: inhibitors of PAF-induced NF-kB signaling, primary screen, cell-based, GFP fluorescence, uHTS (AID 588850);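 further: PAF is a Pseudomonas aeruginosa culture filtrate used as stimulus; plate controls were PAF-stimulated DMSO wells for no effect and unstimulated DMSO wells for full effect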
Conditions: KKLEB NF-kB-GFP reporter, GFP fluorescence overnight, at 5 µM, stronger effect = higher value

| SMILES | inhibition |
| --- | --- |
| O=C(CSc1nnc(-c2ccoc2)o1)N1CCOCC1 | -7.3% |
| O=C(Nc1ccc(Cl)cc1)Nc1nnc(/C=C/c2ccccc2)s1 | 51.2% (active) |
| COc1ccccc1C(=O)Nc1nc2nc(-c3ccccc3)cc(=O)n2[nH]1 | -8% |
| N#CC1(Nc2ccc(-c3ccc(Cl)cc3)cc2)CCCC1 | -34.4% |
| O=c1c2c(ncn1Cc1ccccc1)nc1n2CCC1 | 1.3% |
| CC(Nc1ccc([N+](=O)[O-])cc1[N+](=O)[O-])c1ccccc1 (configuration not stated) | 4.8% |
| COc1cccc(C(O)c2nc(-c3ccc(C)c(C)c3)cs2)c1 (configuration not stated) | 17.1% |
| CCCCn1c(N)c(N(CC(C)C)C(=O)c2ccc(-n3c(C)ccc3C)cc2)c(=O)[nH]c1=O | 14.1% |
| Cc1cccc(NC(=O)Cn2cc(C(=O)c3ccco3)c3ccccc32)c1 | -7.8% |
| O=C(CSCc1ccccc1)Nc1ccccc1 | -2.5% |
| Cc1ccccc1C(CC(=O)c1cccs1)C(C#N)C#N (configuration not stated) | 83.8% (active) |
| COc1ccc(CCNC(=O)CN(c2ccccc2)S(C)(=O)=O)cc1OC | -0.3% |
| COc1ccccc1N1CCN(C(=O)c2ccc(NC3=NC4CS(=O)(=O)CC4S3)cc2)CC1 (configuration not stated) | -7.3% |
| CCc1cc(-c2nnn(CCC3COCCO3)c2CC)ccc1-c1cn(Cc2ccc3ccccc3c2)nn1 (configuration not stated) | 19.3% |
| NCCCCC(C(=O)O)N(C(=O)OCc1ccccc1)C(=O)OCc1ccccc1 (configuration not stated) | 1.1% |
| O=C(NCC(=O)N1CCN(c2ccccc2F)CC1)c1cccs1 | -14.2% |
| COc1ccc(-c2cc(C(=O)N(C)Cc3ccc(OC)c(OC)c3OC)c3ccccc3n2)cc1OC | 27% |
| CCNC(=O)CC1C(=O)N(c2ccc(F)cc2)C(=O)N1Cc1cccs1 (configuration not stated) | -17.2% |
| O=C(Cc1ncc(C(F)(F)F)cc1Cl)Nc1cccc(Br)c1 | 7.6% |

| SMILES | inhibition |
| --- | --- |
| CCCC(C(=O)NC1CCCC1)N(C(=O)Cn1nnc(-c2ccc(C)o2)n1)c1cccc(O)c1 (configuration not stated) | -12.5% |
| CCOC(=O)c1cc(C(=O)Nc2ccc(S(=O)(=O)Nc3ccc(OC)cc3)cc2)nn1C | -4.7% |
| Cc1noc(C)c1C(=O)N1CCC1(C)C(=O)NS(=O)(=O)c1ccc(C#N)cc1 (configuration not stated) | 1.8% |
| Cc1ccnc(NS(=O)(=O)c2ccc(NC(=O)c3oc4ccc(F)cc4c3C)cc2)n1 | 8.7% |
| Cn1cc(C2OC(=O)c3ccccc32)c2ccccc21 (configuration not stated) | 41.4% |
| O=C(Nc1cccnc1)c1noc2c1CCCCC2 | -3.7% |
| Cc1ccc(-c2csc(NC(=O)C3=COCCO3)n2)cc1C | -43.3% |
| CC(C)=CC(=O)Nc1nnc(-c2ccc(F)cc2)s1 | 0.2% |
| C/C(=N\NS(=O)(=O)c1ccc(Cl)cc1)c1ccc(NC(=O)c2ccco2)cc1 | -14% |
| COc1cc(C(=O)OC(C)C(=O)NCC2CCCCC2)cc(NC(=O)c2ccco2)c1OC (configuration not stated) | -5.7% |
| O=C(CCl)N(Cc1cccc([N+](=O)[O-])c1)c1cccc(Cl)c1 | 90.5% (active) |
| O=C(CC(O)(C(F)(F)F)C(F)(F)F)Nc1ccc(Cl)c(Cl)c1 | 62.4% (active) |
| COc1ccc(C(C(=O)NC2CCCCC2)N(C(=O)CCl)c2ccccc2Cl)cc1 (configuration not stated) | -13.3% |
| CCC(=O)N(Cc1cc2ccccc2[nH]c1=O)c1ccc(OC)cc1 | -0.6% |
| O=Nc1c(O)cc(O)c2ccccc12 | -12.5% |
| O=C(CCl)Nc1ccc(Sc2ccc(NC(=O)CCl)cc2)cc1 | 93.7% (active) |
| CC(C)n1cnc2c(Nc3cccc(Cl)c3)nc(N(CCO)CCCO)nc21 | 72.6% (active) |
| Cc1ccc(N(CCC(=O)O)S(=O)(=O)c2cccc(C(F)(F)F)c2)cc1 | 11% |
| CCOC(=O)CSc1nnc(NC(=O)c2cccc(S(=O)(=O)N3CCCCC3)c2)s1 | 5.1% |

| SMILES | inhibition |
| --- | --- |
| N#Cc1c(N)nc2c3c(sc(=N)c2c1N)NC(=O)CC3c1ccccc1Cl (configuration not stated) | -8.3% |
| COc1ccc(NC(=O)c2sc3nc(C)nc(N4CCN(c5ccccn5)CC4)c3c2C)c(OC)c1 | 53.3% (active) |
| COc1ccc(OC)c(C2N(c3ccccn3)C(=O)C3CCCN32)c1 (configuration not stated) | -3.8% |
| CC(C)C(=O)Nc1c2c(nn1-c1ccccc1)CSC2 | 7% |
| NS(=O)(=O)c1ccc(CCNC(=O)CCCn2c(SCC(=O)N3CCCC3)nc3ccsc3c2=O)cc1 | -8.6% |
| O=C(CNC(=O)c1ccccc1)NCC(=O)OCc1ccc(Cl)cc1 | -4.1% |
| COc1cccc(C(NC(C)=O)c2nc(-c3ccccc3OC)cs2)c1 (configuration not stated) | -4% |
| Cc1ccc(C=O)c([B-](F)(F)F)c1 | -9.8% |
| O=C(CSc1ccccc1)Nc1ccc(C(=O)Nc2cccc(O)c2)cc1 | -12.7% |
| CCOc1ccc(S(=O)(=O)NCCC(=O)NNC(=O)c2ccc(F)cc2)cc1 | 9.6% |
| CC[C@]1(O)C[C@@H]2CN(CCc3c([nH]c4ccccc34)[C@@](C(=O)OC)(c3cc4c(cc3OC)N(C)[C@H]3[C@@](O)(C(=O)OC)[C@H](OC(C)=O)[C@]5(CC)C=CCN6CC[C@]43[C@@H]65)C2)C1 | 57.6% (active) |
| Cc1[nH]c2ccccc2c1SCC(=O)Nc1nccs1 | 1% |
| O=C(O)C1CCCN(CCC=C(c2ccccc2)c2ccccc2)C1 (configuration not stated) | 9.2% |
| Cc1cc(Br)cn2c(Cc3cccc(F)c3)c(-c3cccc(Br)c3)nc12 | 47.6% |
| CCCCn1ccnc1C(=O)c1cccc(S(=O)(=O)N2c3ccccc3CC2C)c1 (configuration not stated) | 2.6% |
| CC[C@]1(O)CC2CN(CCc3c([nH]c4ccccc34)[C@@](C(=O)OC)(c3cc4c(cc3OC)N(C=O)[C@H]3[C@@](O)(C(=O)OC)[C@H](OC(C)=O)[C@]5(CC)C=CCN6CC[C@]43[C@@H]65)C2)C1 (some centres not stated) | 53.6% (active) |
| Cc1ccc(CNC(=O)c2ccc(CS(=O)Cc3cccc(Cl)c3)o2)cc1 (configuration not stated) | 1.3% |
| COc1ccccc1-n1nnnc1S(=O)(=O)Cc1ccc(Cl)cc1 | 85.9% (active) |
| COc1ccc(-c2cc(C(=O)n3cnc4ccccc43)c3ccccc3n2)cc1 | 5.5% |
